# Measured values as given in PubChem BioAssay.
# The source made the active and inactive calls.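 The calls were made as follows, unless noted: active = compounds whose cell count with miR-34 switched on is under 0.7 times the count with it off; inactive = the rest.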
# Assays:
# [1] = sensitizers of A549 cells to miR-34 induction, primary screen, imaging, A549 dox-inducible miR-34, nuclei and caspase counts (AID 1347080); conditions: A549 miR-34 inducible, Hoechst nuclei count, 48 h
# [2] = survival rescue of mitochondrial mutant cells in low glucose, primary screen, MELAS cybrids, Rieske KO mouse fibroblasts, CellTiter-Glo (AID 1508586;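 active = mean z-score across replicates of 1.96 or higher in either the MELAS or the Rieske mutant cell line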;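 also: z relative to plate mean and SD of compound and empty wells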)
# [3] = stronger effect = lower value, cell number ratio, induced over uninduced
# [4] = measured here: relative caspase fold change +Dox/-Dox
# [5] = measured here: total cells with miR-34 induction, stronger effect = lower value
# [6] = measured here: total cells without miR-34 induction
# [7] = MELAS cybrid survival, CellTiter-Glo 48 h, stronger effect = higher value
# [8] = Rieske KO mouse fibroblast survival, CellTiter-Glo 72 h
# Also: test concentration not given here.
SMILES,"fold change [1, 3]","fold change [1, 4]","cell count [1, 5]","cell count [1, 6]","z-score [2, 7]","z-score [2, 8]"
CC(CCC(=O)O)C1CC[C@H]2[C@@H]3CC(O)[C@@H]4CC(O)CC[C@]4(C)[C@@H]3CC[C@]12C (some centres undefined),0.928 (inactive),0.729,9520,10300,-0.299 (inactive),0.38
CC(=O)OC1C[C@@H]2CC[C@@H]3[C@@H](CC[C@]4(C)C(OC(C)=O)C([N+]5(C)CCCCC5)C[C@@H]34)[C@@]2(C)CC1N1CCCCC1 (some centres undefined),0.894 (inactive),1.12,8090,9050,-0.47 (inactive),-0.53
CNC(=O)C(Cc1c[nH]c2ccccc12)NC(=O)C(CC(=O)NO)CC(C)C (centres undefined),0.883 (inactive),0.261,7640,8650,0.112 (inactive),0.643
O=C(NN=Cc1ccc([N+](=O)[O-])o1)c1ccc(O)cc1,1.02 (inactive),0.454,8470,8320,-0.586 (inactive),-0.436
CN1CC(=O)N2C(c3ccc4c(c3)OCO4)c3[nH]c4ccccc4c3C[C@@H]2C1=O (some centres undefined),0.882 (inactive),0.922,6530,7410,-0.417 (inactive),0.533
C=CCNC1=C2CC(C)CC(OC)C(O)C(C)C=C(C)C(OC(N)=O)C(OC)C=CC=C(C)C(=O)NC(=CC1=O)C2=O (centres undefined),1.02 (inactive),1.05,1870,1820,1.58 (inactive),-0.477
CC1(C)OC2C[C@H]3[C@@H]4CCC5=CC(=O)CC[C@]5(C)[C@]4(F)C(O)C[C@]3(C)[C@@]2(C(=O)CCl)O1 (some centres undefined),0.851 (inactive),0.816,4440,5220,-0.306 (inactive),-0.265
NC(=O)c1noc(C(CCCC2CCCCC2)CC(=O)NO)n1 (centres undefined),0.791 (inactive),1.15,6790,8580,-0.42 (inactive),-1.85
Cc1cc2c(F)c(Oc3ncnn4cc(OCC(C)O)c(C)c34)ccc2[nH]1 (centres undefined),1.07 (inactive),0.907,4250,3990,-0.638 (inactive),0.759
O=C(O)C1=CC(O)C(O)C(O)C1 (centres undefined),0.975 (inactive),0.723,9710,9960,-0.355 (inactive),0.667
COc1ccc(CNCc2cccc3ccccc23)cc1,0.918 (inactive),0.638,8220,8960,-0.404 (inactive),-0.0397
Cc1cn(C2CC(O)C(CO)O2)c(=O)[nH]c1=O (centres undefined),0.853 (inactive),1.28,7950,9310,-0.34 (inactive),0.719
CC[C@]1(O)C[C@H]2CN(CCc3c([nH]c4ccccc34)[C@@](C(=O)OC)(c3cc4c(cc3OC)N(C)[C@@H]3C45CCN4CC=C[C@@](CC)(C(OC(C)=O)[C@]3(O)C(=O)OC)[C@H]45)C2)C1 (some centres undefined),1.18 (inactive),0.78,1480,1260,0.649 (inactive),-0.168
COC1CC2CCC(C)[C@@](O)(O2)C(=O)C(=O)N2CCCCC2C(=O)OC(C(C)CC2CCC(OCCO)C(OC)C2)CC(=O)C(C)C=C(C)C(O)C(OC)C(=O)C(C)CC(C)C=CC=CC=C1C (some centres undefined),1.03 (inactive),1,4550,4420,0.115 (inactive),1.87
COc1cc(-c2cc(-c3cccc(O)c3)cnc2N)cc(OC)c1OC,0.804 (inactive),0.388,5380,6700,-0.34 (inactive),-0.00175
CCOC(=O)C(CCc1ccccc1)NC(C)C(=O)N1CCCC1C(=O)O (centres undefined),0.954 (inactive),0.968,7520,7880,-0.0746 (inactive),-0.409
CC1(C)S[C@@H]2C(NC(=O)C(C(=O)O)c3ccccc3)C(=O)N2C1C(=O)O (some centres undefined),0.89 (inactive),0.816,8430,9470,-0.386 (inactive),-0.157
C=C1C[C@@]2(O)O[C@@]3(CC2C(C)C)C(C)CC[C@@H]13 (some centres undefined),0.988 (inactive),0.924,9960,10100,-0.407 (inactive),0.387
CCOc1ccc2ccccc2c1C(=O)NC1C(=O)N2C(C(=O)O)C(C)(C)S[C@H]12 (some centres undefined),1.19 (inactive),0.989,8800,7400,-0.279 (inactive),-0.179
CC(Oc1cc(-n2cnc3ccc(CN4CCN(C)CC4)cc32)sc1C(N)=O)c1ccccc1C(F)(F)F (centres undefined),1.2 (inactive),0.688,1290,1080,0.375 (inactive),1.78
CC1(C)CCC(c2ccc(Cl)cc2)=C(CN2CCN(c3ccc(C(=O)NS(=O)(=O)c4ccc(NC(CCN5CCOCC5)CSc5ccccc5)c(S(=O)(=O)C(F)(F)F)c4)cc3)CC2)C1 (centres undefined),1.03 (inactive),0.848,4260,4140,0.179 (inactive),-2.71
O=C(NCC(O)CO)c1ccncc1Nc1ccc(I)cc1F (centres undefined),1.05 (inactive),0.75,3270,3120,-0.688 (inactive),-1.18

SMILES,"fold change [1, 3]","fold change [1, 4]","cell count [1, 5]","cell count [1, 6]","z-score [2, 7]","z-score [2, 8]"
CCC1OC(=O)CC(O)C(C)C(O[C@H]2OC(C)C(O[C@H]3C[C@@](C)(O)C(O)C(C)O3)C(N(C)C)C2O)C(CC=O)CC(C)C(=O)C=CC(C)=CC1COC1OC(C)C(O)C(OC)C1OC (some centres undefined),0.9 (inactive),0.768,8760,9740,-0.254 (inactive),-0.134
CCC1OC(=O)C(C)C(OC2C[C@@](C)(OC)C(O)C(C)O2)C(C)C(OC2OC(C)CC(N(C)C)C2O)[C@@](C)(O)CC(C)C(=O)C(C)C(O)[C@]1(C)O (some centres undefined),0.879 (inactive),1.14,7750,8820,-0.0604 (inactive),0.782
CNC(C)C(=O)NC(C(=O)N1CCCC1C(=O)Nc1snnc1-c1ccccc1)C1CCCCC1 (centres undefined),0.982 (inactive),0.55,8360,8510,-0.276 (inactive),-0.145
CC(=O)SC1CC2=CC(=O)CC[C@]2(C)[C@@H]2CC[C@@]3(C)[C@@H](CC[C@]34CCC(=O)O4)[C@H]12 (some centres undefined),0.898 (inactive),0.8,7310,8140,-0.198 (inactive),-0.323
CC1(C)C(OC2OC(C(=O)O)C(O)C(O)C2OC2OC(C(=O)O)C(O)C(O)C2O)CC[C@@]2(C)[C@H]1CC[C@]1(C)[C@H]2C(=O)C=C2[C@H]3C[C@@](C)(C(=O)O)CC[C@]3(C)CC[C@]21C (some centres undefined),0.916 (inactive),0.946,8230,8990,-0.0747 (inactive),-0.803
CCC(C)C(=O)OC1CCC=C2C=CC(C)C(CCC3CC(O)CC(=O)O3)[C@H]21 (some centres undefined),0.904 (inactive),0.982,4680,5180,-0.482 (inactive),-0.195
CC(CCC(=O)O)[C@@H]1CC[C@H]2[C@@H]3C(O)C[C@@H]4CC(O)CC[C@]4(C)[C@@H]3CC[C@]12C (some centres undefined),0.828 (inactive),0.703,7430,8980,-0.242 (inactive),0.0686
Cc1ccc(S(=O)(=O)C=CC#N)cc1,0.909 (inactive),0.678,7140,7850,-0.499 (inactive),-0.608
CC1O[C@@H](OC2C(O)C[C@H](OC3C(O)C[C@H](OC4CC[C@@]5(C)[C@H](CC[C@@H]6[C@H]5CC(O)[C@]5(C)C(C7=CC(=O)OC7)CC[C@]65O)C4)OC3C)OC2C)CC(O)C1O (some centres undefined),0.837 (inactive),0.829,400,478,0.348 (inactive),-0.197
Cc1c(O)cccc1C(=O)NC(CSc1ccccc1)C(O)CN1C[C@H]2CCCC[C@H]2CC1C(=O)NC(C)(C)C (some centres undefined),0.999 (inactive),0.485,7710,7710,-0.177 (inactive),-0.0438
O=CC(O)C(O)C(O)C(O)CO (centres undefined),0.892 (inactive),0.805,8030,9000,-0.158 (inactive),-0.000567
COc1ccc(C2CC(=O)c3c(O)cc(O)cc3O2)cc1O (centres undefined),0.926 (inactive),0.807,9010,9730,-0.233 (inactive),0.0902
CNc1nc(-c2ccc3c(N)n[nH]c3c2)cc(N2CC(C(=O)NC3CCCCC3)CCC2C)n1 (centres undefined),0.8 (inactive),0.791,6100,7620,0.231 (inactive),-0.229
Oc1ccc(OC2CCCCO2)cc1 (centres undefined),0.945 (inactive),0.827,7580,8020,-0.229 (inactive),-0.263
C[C@]12CC[C@H]3c4ccc(O)cc4CC[C@H]3[C@@H]1CC(O)C2O (some centres undefined),0.884 (inactive),0.677,8910,10100,-0.421 (inactive),-0.251
CC1CNc2c(cccc2S(=O)(=O)N[C@@H](CCCN=C(N)N)C(=O)N2CCC(C)CC2C(=O)O)C1 (some centres undefined),0.97 (inactive),0.669,7750,7990,-0.261 (inactive),-0.0788
CC(C)(O)C1CC[C@@](C)([C@@H]2C(O)C[C@@]3(C)[C@@H]4CC(OC5OC(CO)C(O)C(O)C5O)[C@H]5C(C)(C)C(OC6OCC(O)C(O)C6O)CC[C@@]56C[C@]46CC[C@]23C)O1 (some centres undefined),0.936 (inactive),0.796,9300,9940,-0.378 (inactive),0.478
CC(CCC(=O)O)C1CC[C@H]2[C@@H]3CC[C@@H]4CC(O)CC[C@]4(C)[C@H]3CC[C@]12C (some centres undefined),0.884 (inactive),1.13,7640,8650,-0.0806 (inactive),-0.272
NC(Cc1c[nH]c2ccc(O)cc12)C(=O)O (centres undefined),0.876 (inactive),0.739,8790,10000,-0.256 (inactive),0.553
CNC(=O)C(Cc1ccccc1)NC(=O)C(CC(C)C)C(CSc1cccs1)C(=O)NO (centres undefined),0.843 (inactive),0.442,6630,7870,0.43 (inactive),1.14
CC(C)c1onc(-c2c(Cl)cccc2Cl)c1COc1ccc(C=Cc2cccc(C(=O)O)c2)c(Cl)c1,0.901 (inactive),1.37,7080,7860,0.359 (inactive),-0.609
CC(O)[C@H]1C(=O)N2C(C(=O)OCOC(=O)C(C)(C)C)=C(SC3CN(C4=NCCS4)C3)C(C)[C@@H]12 (some centres undefined),0.943 (inactive),0.543,8990,9530,-0.198 (inactive),-0.552
